# Experimental data: PubChem BioAssay (NCI)
# This is part of a sample that, as a whole, favours compounds with a hit. Of some 83,000 tested, about 20% had one in any assay.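 Testing used 96-well plates and a 48-hour single-concentration exposure. Example: -40 means 40% of the starting cells died.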 Unmarked numbers belong to inactive results. The source made the active and inactive calls. Rule for the calls: active = growth percent below 10; inactive = the rest.
# Tests used:
# Test in all cases: NCI-60 one-dose screen, 48 h (100 = growth as untreated, 0 = no growth, -100 = all killed)
# Settings in all cases: 10 µM unless noted
# NCI-H23 lung = system: NCI-H23 lung
# NCI-H226 lung = system: NCI-H226 lung
# NCI-H322M lung = system: NCI-H322M lung
# HOP-62 NSCLC = system: HOP-62 NSCLC
# NCI-H460 lung = system: NCI-H460 lung
# HOP-92 NSCLC = system: HOP-92 NSCLC
# NCI-H522 lung = system: NCI-H522 lung
# A549/ATCC NSCLC = system: A549/ATCC NSCLC
# 786-0 renal = system: 786-0 renal
# COLO 205 colon = system: COLO 205 colon
SMILES,growth (NCI-H23 lung),growth (NCI-H226 lung),growth (NCI-H322M lung),growth (HOP-62 NSCLC),growth (NCI-H460 lung),growth (HOP-92 NSCLC),growth (NCI-H522 lung),growth (A549/ATCC NSCLC),growth (786-0 renal),growth (COLO 205 colon)
CCN(CC)c1ccc2[nH]c3c(C(N)=O)cc(=O)c(=O)c=3oc2c1,-28.2% (active),7.46% (active),-9.42% (active),-11.8% (active),-31.8% (active),26%,-39.7% (active),-5.31% (active),15%,1.25% (active)
Cc1ccc(S(=O)(=O)c2nc(-c3ccccc3)oc2S(C)(=O)=O)cc1,76.3%,90.5%,106%,80.7%,80%,-27.4% (active),-84.4% (active),85.6%,-16.5% (active),-76.6% (active)
CC12CCC3C4(C)COC(c5ccccc5Cl)OC4CCC3(C)C1CC(C1=CCOC1=O)O2 (stereo not given),52.7%,59.5%,90.2%,78.3%,44.1%,85.7%,59.4%,64.1%,-89.9% (active),45%
COc1cc([N+](=O)[O-])c2ncccc2c1O,-9.28% (active),5.16% (active),2.58% (active),5.92% (active),2.09% (active),79.4%,42.5%,-16.5% (active),108%,-67.8% (active)
COc1ccc(/C=C2\Oc3cc(OCCCN4CCCC4)ccc3C2=O)cc1,87.2%,93%,93.1%,89.7%,68.5%,82.2%,85.7%,90.6%,93%,93.5%
COc1ccc2c(c1)cn1c3ccc(OC)cc3[nH]c(=O)c21,33.3%,5.93% (active),-45.3% (active),5.85% (active),-51% (active),28.4%,-44.9% (active),-57% (active),-88.3% (active),-61.3% (active)
O=C1c2c(Cl)c(Cl)c(Cl)c(Cl)c2C(=O)C2(Cl)CC=CCC12Cl (stereo not given),10%,73%,72.6%,-90.2% (active),50.3%,-58.1% (active),-80.7% (active),74.1%,0.0645% (active),-77.3% (active)
COc1cc(C2CC(c3ccc4c(c3)OCO4)=NN2C=O)cc(OC)c1OC (stereo not given),59.9%,58.3%,14.1%,36.7%,15.3%,74.6%,-3.85% (active),46.2%,37.4%,12.6%
CN(C)c1cccc2c(S(=O)(=O)/N=C(\N)Nc3nc4ccccc4s3)cccc12,66.6%,69.8%,83.4%,40.6%,30.3%,60.2%,30.1%,52.3%,77.6%,85.6%
COc1cccc(-c2nc3sccn3c2-c2ccnc(NCCCNS(=O)(=O)c3ccc(F)cc3)c2)c1,30.6%,27.5%,69.9%,64.1%,34.8%,58.8%,29.3%,23.2%,56.8%,33.1%
Cc1cc(C2(c3cc(C)c(O)cc3C)OS(=O)(=O)c3ccccc32)c(C)cc1O,106%,106%,101%,92.2%,108%,81.7%,92.2%,97.2%,109%,111%
COc1ccc2cc(-c3ccc(-c4ccc(C(=N)N)cc4)s3)ccc2c1,107%,102%,97.7%,93.3%,100%,87.2%,102%,104%,99.5%,72.5%
O=[N+]([O-])c1cccc(-c2nc3sccn3c2-c2ccnc(NCCCNS(=O)(=O)c3ccc(C(F)(F)F)cc3)n2)c1,29.7%,23.8%,63.1%,50%,40.2%,53%,20.8%,31.3%,51.8%,24.7%
C=C(C)[C@@H]1C[C@H](O)Cc2cc(F)ccc2N1,96.9%,95.6%,102%,87.4%,101%,95.6%,93.7%,97.5%,105%,101%
Nc1nnc(-c2ccc3ccccc3c2O)o1,85.3%,94.8%,88%,89.8%,92.6%,83%,85.1%,93.5%,104%,99.5%
C=CCn1c2ccccc2c2c3c(c4c5ccccc5n(CC=C)c4c21)C(=O)N(O)C3=O,24.2%,-97.9% (active),52.8%,-1.11% (active),8.86% (active),77.2%,-62.5% (active),37.7%,15.1%,56.5%
CC(C)(C)n1cc(-c2ccnc(NCCNS(=O)(=O)c3ccc(C(F)(F)F)cc3)c2)c(-c2cccc(O)c2)n1,55.8%,67.2%,74.9%,71.5%,21.2%,35.4%,49%,41.1%,33.9%,-33.8% (active)
COc1cc(-c2nc(-c3nc4ccc(Cl)cc4[nH]3)cc3c2[nH]c2ccccc23)cc(OC)c1OC,71.5%,73.2%,82.9%,83.7%,73.8%,51.8%,39.7%,59.2%,81%,84.6%
CCN1C(=O)N(CC)C2C1NN=c1s/c(=C\c3cccnc3)c(=O)n12 (stereo not given),44.5%,49.7%,47.3%,53.4%,7.97% (active),101%,8.92% (active),27%,41.7%,12.3%
CN(C)c1ncnc2c1ccn2C1OC(CO)C(O)C1O (stereo not given),54.5%,72.7%,3.23% (active),50.8%,45.6%,-6.76% (active),90.9%,61.4%,34.8%,54.3%
COc1ccc(-c2ccc(-c3ccc(C(=N)N)cn3)s2)cc1OC,94%,96.3%,97.7%,91.4%,99.5%,69.3%,100%,100%,100%,103%
COc1ccc(C(=O)c2cc(OC)c(OC)c(OC)c2OC)cc1O,44.2%,86.8%,55.4%,42%,13.7%,60.4%,-0.0983% (active),50.6%,51%,86%
Cc1ccc(Cc2c(C=O)nc(N)[nH]c2=O)c2ccccc12,97.7%,98.6%,119%,96.2%,109%,91.9%,118%,86.6%,89.8%,95.5%
Cc1ccc(NS(=O)(=O)c2cc(C)ccc2C)cc1,59.2%,79.1%,88.7%,49.3%,14.4%,39.6%,11.5%,33.5%,61%,32.8%
COc1ccc(-c2nc(/C=N/Nc3cc(C)nc4ccc(Cl)cc34)c(C)o2)cc1,42.1%,75.6%,-92.5% (active),83.2%,-89.2% (active),-84.8% (active),-85.2% (active),-91.6% (active),-87.5% (active),-72.8% (active)
CNc1ccc(Br)c2c1C(=O)c1ccccc1C2=O,98.3%,104%,110%,107%,105%,80.6%,98%,110%,96.7%,132%
Clc1cc2c(nn1)Nc1ccccc1S2,94.7%,104%,97.8%,97.5%,99.2%,83.6%,56.5%,91.7%,99.3%,116%
